Results on 38 molecules are retold here after PubChem BioAssay (Tox21).

Values joined by “and” are separate entries in the source; they are usually repeats but may differ in a detail not shown here. Identical values can stand only once. Results filed as inconclusive are left out. Where a call stands in place of a potency, no number is given. Active and inactive are the calls of the source. Unless noted, the call rests on the fitted dose curve; in most records, active means well fitted cell-killing curve with a large enough effect in the repeat runs; inconclusive means weak or mixed curves, or effect the other way; inactive means no such curve, though single readings can be large or run the other way. Starred links: 1 amine or outer side, 2 acyl side, 3 side chain; linkers in the order of their positions; H or OH if unused. Positions of bridges follow the written chain, without caps; N, C: chain ends. Non-standard residues stand in square brackets, D forms with d. Residues, ends and D or L forms follow the SMILES beside them. Chains are numbered I, II in the order given. Actinocin(9to1) = Cc1c2oc3c(C)ccc(C(=O)[*:1])c3nc-2c(C(=O)[*:2])c(N)c1=O; NMeV = CN[C@H](C(=O)O)C(C)C; Sar = CNCC(=O)O
Potency means the concentration at half of the fitted maximal effect.

In one test the target is Thyrotropin receptor (Homo sapiens) (UniProt P16473). The test can be described thus: qHTS assay to identify small molecule antagonists of the thyroid stimulating hormone receptor (TSHR) signaling pathway (AID 1259385; calls by dose curve; further: nearly all actives have a fitted effect of over 20% in size). The conditions noted are these: TSHR-HEK293 cAMP HTRF, TSH-stimulated antagonist mode; series mostly up to 92.4 µM. The procedure, abridged: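 TSHR-HEK293 cells were plated and held 18 h at 37C/5% CO2, then given compound plus Ro20-1724 and stimulated with TSH at 1.5 ng/mL final. After 30 min at room temperature, cAMP was detected with cAMP-d2/anti-cAMP-cryptate (1 h) by fluorescence.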
Thyrotropin receptor (Homo sapiens), sequence (P16473 whole entry, looked up): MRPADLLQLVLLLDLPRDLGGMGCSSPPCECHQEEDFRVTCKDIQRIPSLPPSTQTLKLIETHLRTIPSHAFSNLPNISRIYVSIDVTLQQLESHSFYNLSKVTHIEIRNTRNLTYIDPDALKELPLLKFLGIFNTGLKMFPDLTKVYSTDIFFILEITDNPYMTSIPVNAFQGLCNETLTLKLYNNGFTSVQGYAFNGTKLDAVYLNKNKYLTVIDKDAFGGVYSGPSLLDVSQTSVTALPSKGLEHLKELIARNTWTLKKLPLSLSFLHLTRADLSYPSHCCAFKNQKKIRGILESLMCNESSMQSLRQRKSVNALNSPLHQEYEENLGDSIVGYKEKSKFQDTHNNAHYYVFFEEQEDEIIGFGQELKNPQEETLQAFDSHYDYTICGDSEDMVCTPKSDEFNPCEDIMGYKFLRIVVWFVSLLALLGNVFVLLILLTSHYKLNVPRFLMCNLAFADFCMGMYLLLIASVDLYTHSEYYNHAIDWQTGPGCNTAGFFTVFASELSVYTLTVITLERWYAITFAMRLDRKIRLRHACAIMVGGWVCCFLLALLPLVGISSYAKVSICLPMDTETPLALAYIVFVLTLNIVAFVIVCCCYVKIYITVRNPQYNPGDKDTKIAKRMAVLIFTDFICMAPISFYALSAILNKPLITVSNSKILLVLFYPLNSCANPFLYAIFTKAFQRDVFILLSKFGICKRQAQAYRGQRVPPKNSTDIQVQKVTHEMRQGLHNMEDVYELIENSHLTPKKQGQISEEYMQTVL
For orientation: In qHTS, concentration-response curves come from the screen itself.
Regarding `COc1ccc(Cc2cnc(N)nc2N)cc1OC`, the Potency result was “inactive”.
Regarding `Cc1scc2c1N(C(=O)CN1CCN(C)CC1)c1ccccc1NC2=O`, the Potency entry was “inactive”.
Still for that read-out and setting: under `CC(C)(C)NCC(O)COc1ccccc1OCC1CCCO1` (stereo not drawn) stands “inactive”.
Same read-out and setting: as for `C=CC(=O)OCCCCCCOC(=O)C=C`, the entry is “inactive”; as for `CCN(CC)CCOc1ccc(/C(=C(\Cl)c2ccccc2)c2ccccc2)cc1`, 29.8 µM (active).
Regarding `C/C=C/c1ccc(OCC)c(O)c1`, the Potency result was “inactive”.
`CCCCCCCCCCCCCCCCCl`: the activity change, negative = inhibition was -1.34% [at 19 µM] (inactive).
Regarding `O=C(Cl)c1cccc(C(=O)Cl)c1`, the Potency entry was “inactive”.
On the same count and under the same terms, as for `CN1C(=O)c2ccc([N+](=O)[O-])cc2C1=O`, the entry is “inactive”; as for `CC(C)(C)c1ccccc1`, “inactive”.
Same read-out and setting: as for `Oc1c(Cl)cc(Cl)cc1Sc1cc(Cl)cc(Cl)c1O`, the entry is “inactive”; as for `O=c1n(CC2CO2)c(=O)n(CC2CO2)c(=O)n1CC1CO1` (stereo not drawn), “inactive”.
In the case of `c1ccc2n[nH]nc2c1`, the Potency result was “inactive”.
Same read-out and setting: as for `CCCCCCC(O)CCCCCCCCCCC(=O)O` (stereo not drawn), the entry is “inactive”.
Same read-out and setting: as for `O=C1Nc2ccccc2C1(c1ccc(O)cc1)c1ccc(O)cc1`, the entry is “inactive”; as for `Cc1cc(OCCOCC[N+](C)(C)Cc2ccccc2)ccc1C(C)(C)CC(C)(C)C`, “inactive”; as for `CCC(C)(Oc1ccc(C2(c3ccc(OC(C)(CC)C(=O)O)cc3)CCCCC2)cc1)C(=O)O` (stereo not drawn), “inactive”.
On the same count and under the same terms, under `Oc1ccc(Cl)cc1Cc1cc(Cl)ccc1O` stands “inactive”; under `N[C@@H]1CONC1=O`, “inactive”; under `Cc1ccnc2c1NC(=O)c1cccnc1N2C1CC1`, “inactive”.
In the case of `COC(c1ccccc1)(c1ccccc1)[C@H](Oc1nc(C)cc(C)n1)C(=O)O`, the Potency result is “inactive”.
Take `CCOC(=O)C(C)C(C)=O` (stereo not drawn): the Potency entry is “inactive”.
Same read-out and setting: under `CCC(=O)/C=C/C1C(C)=CCCC1(C)C` (stereo not drawn) stands “inactive”.
The same measure, in the same setting: under `O=C(O)CCc1ccccc1` stands “inactive”; under `CC1COC(=O)O1` (stereo not drawn), “inactive”.
On to `CCn1c2ccccc2c2cc(N)ccc21`, for which the Potency result is “inactive”.
Same read-out and setting: under `CC(C)(C)c1cc(C(C)(C)C)c(O)c(C(C)(C)C)c1` stands “inactive”; under `CC(=O)OCC1=C(C(=O)O)N2C(=O)[C@@H](NC(=O)Cc3cccs3)[C@H]2SC1`, “inactive”; under `Cc1cccc([N+](=O)[O-])c1C(=O)O`, “inactive”.
On the same count and under the same terms, as for `CCC(CO)(CO)COCC(CC)(CO)CO`, the entry is “inactive”; as for `C[N+]1([O-])CCOCC1`, “inactive”; as for `Cc1cc(C(C)(C)C)c(O)c(C(C)(C)C)c1`, “inactive”.

System in a further test: not listed separately
In words: qHTS assay to identify small molecule agonists of the estrogen receptor alpha (ER-alpha) signaling pathway in the presence of an antagonist - cell viability counter screen (AID 1259386).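 Further: cells exposed to compounds for 22 h at 37 °C before the viability read; nearly all actives have a fitted effect of over 30% in size.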 The conditions noted are these: VM7Luc4E2 viability, CellTiter-Fluor fluorescence, 22 h; series mostly up to 92.4 µM. The procedure, abridged:
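VM7Luc4E2 cells (endogenous full-length ER-alpha, 4×ERE-luciferase) were held 5 days in phenol red-free medium with 10% charcoal-stripped FBS, plated, then given 10.0nM ICI-182,780 and compounds at 15 concentrations for 22hr at 37C; viability read by CellTiter-Fluor fluorescence.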
For `COc1ccc(Cc2cnc(N)nc2N)cc1OC`, the Potency entry was “inactive”.
Same read-out and setting: under `COC(=O)c1cccc(C(=O)OC)c1` stands “inactive”; under `Cc1scc2c1N(C(=O)CN1CCN(C)CC1)c1ccccc1NC2=O`, “inactive”.
Same read-out and setting: under `CC(C)(C)NCC(O)COc1ccccc1OCC1CCCO1` (stereo not drawn) stands “inactive”; under `C=CC(=O)OCCCCCCOC(=O)C=C`, “inactive”.
On the same count and under the same terms, as for `CCN(CC)CCOc1ccc(/C(=C(\Cl)c2ccccc2)c2ccccc2)cc1`, the entry is “inactive”; as for `C/C=C/c1ccc(OCC)c(O)c1`, “inactive”.
As for `CCCCCCCCCCCCCCCCCl`, the activity change, negative = cytotoxicity was -1.56% [at 19 µM] (inactive).
Take `Nc1cc(Cl)c(-c2cc(Cl)c(N)cc2Cl)cc1Cl`: the Potency result is “inactive”.
Take `O=C(Cl)c1cccc(C(=O)Cl)c1`: the Potency entry is “inactive”.
Same read-out and setting: under `CN1C(=O)c2ccc([N+](=O)[O-])cc2C1=O` stands “inactive”.
On to `CC(C)(C)c1ccccc1`, for which the Potency result was “inactive”.
Same read-out and setting: under `Cc1c2oc3c(C)ccc(C(=O)N[C@@H]4C(=O)N[C@H](C(C)C)C(=O)N5CCC[C@H]5C(=O)N(C)CC(=O)N(C)[C@@H](C(C)C)C(=O)O[C@@H]4C)c3nc-2c(C(=O)N[C@@H]2C(=O)N[C@H](C(C)C)C(=O)N3CCC[C@H]3C(=O)N(C)CC(=O)N(C)[C@@H](C(C)C)C(=O)O[C@@H]2C)c(N)c1=O` (I: T[dV]P[Sar][NMeV] / II: T[dV]P[Sar][NMeV]; ester I:1-I:C, II:1-II:C; linker I:N-II:N via Actinocin(9to1)) stands 26.6 µM (active) and 10.6 µM (active); under `O=C(O[C@@H]1Cc2c(O)cc(O)cc2O[C@@H]1c1cc(O)c(O)c(O)c1)c1cc(O)c(O)c(O)c1`, 54.6 µM (active) and 46.8 µM (active).
The same measure, in the same setting: under `C=C(C)C(=O)O` stands “inactive”.
Still for that read-out and setting: as for `O=c1n(CC2CO2)c(=O)n(CC2CO2)c(=O)n1CC1CO1` (stereo not drawn), the entry is “inactive”; as for `c1ccc2n[nH]nc2c1`, “inactive”.
Turning to `CCCCCCC(O)CCCCCCCCCCC(=O)O` (stereo not drawn), the Potency result is “inactive”.
The same measure, in the same setting: under `O=C1Nc2ccccc2C1(c1ccc(O)cc1)c1ccc(O)cc1` stands 1.37 µM (active) and 944 nM (active); under `CCC(C)(Oc1ccc(C2(c3ccc(OC(C)(CC)C(=O)O)cc3)CCCCC2)cc1)C(=O)O` (stereo not drawn), “inactive”.
The same measure, in the same setting: under `Oc1ccc(Cl)cc1Cc1cc(Cl)ccc1O` stands 43.3 µM (active); under `N[C@@H]1CONC1=O`, “inactive”; under `Cc1ccnc2c1NC(=O)c1cccnc1N2C1CC1`, “inactive”.
As for `COC(c1ccccc1)(c1ccccc1)[C@H](Oc1nc(C)cc(C)n1)C(=O)O`, the Potency entry was “inactive”.
For `CCOC(=O)C(C)C(C)=O` (stereo not drawn), the Potency entry was “inactive”.
For `CCC(=O)/C=C/C1C(C)=CCCC1(C)C` (stereo not drawn), the Potency result is “inactive”.
`CC(C(O)c1ccc(O)cc1)N1CCC(Cc2ccccc2)CC1` (stereo not drawn): the Potency entry was “inactive”.
Still for that read-out and setting: under `O=C(O)CCc1ccccc1` stands “inactive”.
On the same count and under the same terms, as for `CC1COC(=O)O1` (stereo not drawn), the entry is “inactive”; as for `CCn1c2ccccc2c2cc(N)ccc21`, “inactive”.
Still for that read-out and setting: under `CC(C)(C)c1cc(C(C)(C)C)c(O)c(C(C)(C)C)c1` stands “inactive”; under `CC(=O)OCC1=C(C(=O)O)N2C(=O)[C@@H](NC(=O)Cc3cccs3)[C@H]2SC1`, “inactive”; under `Cc1cccc([N+](=O)[O-])c1C(=O)O`, “inactive”.
For the molecule `CCC(CO)(CO)COCC(CC)(CO)CO`, the Potency entry was “inactive”.
Still for that read-out and setting: under `C[N+]1([O-])CCOCC1` stands “inactive”; under `Cc1cc(C(C)(C)C)c(O)c(C(C)(C)C)c1`, “inactive”.
